Results reported in PubChem BioAssay (NCATS).
Values joined by “and” are separate entries in the source; they are usually repeats but may differ in a detail not shown here. Equal entries are not always repeated. Inconclusive results are not listed. Active and inactive are the calls of the source. Unless noted, calls follow the shape of the dose curve; as a rule, active = well fitted curve in the direction sought with a large enough effect; inconclusive = small, poorly fitted or top-dose-only effect, or another doubt; inactive = no such curve, though single readings can be large; an effect the other way counts as inactive or inconclusive.

Key:
[1] = qHTS assay for small molecule agonists of retinoid X receptor alpha signaling (AID 588544; calls by dose curve;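 as to activation: 0% = DMSO basal wells and 100% = reference agonist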); conditions: HEK293T RXRa-UAS-bla, beta-lactamase reporter, 18 h; 530 nm emission
[2] = molecular target: Retinoic acid receptor RXR-alpha (Homo sapiens) (UniProt P19793); assay: as above
Chain of Retinoic acid receptor RXR-alpha (Homo sapiens) (P19793 whole entry, looked up): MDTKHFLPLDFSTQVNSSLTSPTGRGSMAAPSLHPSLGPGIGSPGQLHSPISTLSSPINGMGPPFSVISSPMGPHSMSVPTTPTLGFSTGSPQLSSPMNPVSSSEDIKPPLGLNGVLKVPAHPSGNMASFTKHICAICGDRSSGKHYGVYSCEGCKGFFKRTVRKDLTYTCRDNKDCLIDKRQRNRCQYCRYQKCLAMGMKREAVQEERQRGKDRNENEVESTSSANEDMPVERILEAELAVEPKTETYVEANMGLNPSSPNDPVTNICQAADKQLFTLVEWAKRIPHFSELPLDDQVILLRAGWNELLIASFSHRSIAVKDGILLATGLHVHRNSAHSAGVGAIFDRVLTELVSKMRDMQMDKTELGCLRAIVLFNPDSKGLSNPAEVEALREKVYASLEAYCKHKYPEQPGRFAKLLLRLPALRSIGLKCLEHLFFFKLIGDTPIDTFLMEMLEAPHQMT

[3] = molecular target: Thyroid hormone receptor beta (Homo sapiens) (UniProt P10828); assay: qHTS assay for small molecule agonists of thyroid hormone receptor beta signaling (AID 588545; calls by dose curve)
Chain of Thyroid hormone receptor beta (Homo sapiens) (P10828 whole entry, looked up): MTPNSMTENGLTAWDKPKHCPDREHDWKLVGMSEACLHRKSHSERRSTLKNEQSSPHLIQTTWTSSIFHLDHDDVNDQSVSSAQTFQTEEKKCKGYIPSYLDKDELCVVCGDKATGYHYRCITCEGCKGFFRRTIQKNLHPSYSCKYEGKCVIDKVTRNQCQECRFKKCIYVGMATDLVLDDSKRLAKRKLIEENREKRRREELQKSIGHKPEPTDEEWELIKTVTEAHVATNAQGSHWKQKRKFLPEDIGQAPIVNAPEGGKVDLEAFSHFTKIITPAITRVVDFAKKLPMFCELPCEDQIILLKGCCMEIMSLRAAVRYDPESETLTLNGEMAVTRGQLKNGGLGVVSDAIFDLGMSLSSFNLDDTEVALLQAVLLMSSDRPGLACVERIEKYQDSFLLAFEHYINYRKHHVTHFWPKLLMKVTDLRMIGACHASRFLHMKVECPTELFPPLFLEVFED
Procedure, shortened: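 Agonist activity was read as beta-lactamase CCF4 fluorescence (405 ex, 460/530 em), scaled between DMSO (0%) and 10 nM T3 (100%), then Hill-fitted for EC50 and efficacy. HEK 293 TR-UAS-bla cells in 2% charcoal/dextran FBS medium were exposed 18 h at 37 C.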

[4] = qHTS assay for small molecule antagonists of retinoid X receptor alpha signaling (AID 588546; active = well fitted inhibition curve with a large enough effect in the signal ratio, with a control signal flat, not every such curve was filed as active; the % refers to the signal ratio;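 also: cells stimulated with 9-cis-retinoic acid as agonist; % is scaled to controls: 0 for no effect and ±100 for the full control effect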); conditions: HEK293T RXRa-UAS-bla, beta-lactamase ratio, antagonist mode; measured here: W530 green channel, cytotoxicity proxy
Procedure, shortened: (§1)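 Beta-lactamase reporter inhibition, read as CCF4 fluorescence ratio (ex 405, em 460/530 nm) after 2 h at RT. HEK293T UAS-bla cells, 2500/well, were stimulated with 9-cis-RA at 500 or 100 nM final alongside test compound for 18 h at 37 C.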

[5] = molecular target: Retinoic acid receptor RXR-alpha (Homo sapiens) (UniProt P19793); assay: as above; conditions: HEK293T RXRa-UAS-bla, beta-lactamase ratio, antagonist mode
Procedure, shortened: as §1

[6] = molecular target: Thyroid hormone receptor beta (Homo sapiens) (UniProt P10828); assay: qHTS assay for small molecule antagonists of thyroid hormone receptor beta signaling (AID 588547; active = well fitted inhibition curve with a large enough effect in the signal ratio, with a control signal flat, not every such curve was filed as active; the % refers to the signal ratio;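 also: cells stimulated with 0.4 nM T3 agonist during compound exposure; series mostly up to about 77 µM; % is scaled to controls: 0 for no effect and ±100 for the full control effect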); conditions: TR-UAS-bla HEK293, beta-lactamase ratio, antagonist mode, 18 h
Procedure, shortened: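 TR-UAS-bla GripTite HEK293 cells in 2% charcoal/dextran FBS medium; compounds 0.59 nM to 92 uM with T3 at 0.4nM final, 18 h at 37 C. Beta-lactamase read by CCF4 fluorescence (460/530 nm); Hill fits gave IC50 and efficacy.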

[7] = qHTS assay for small molecule agonists of the antioxidant response element (ARE) signaling pathway (AID 651741; active = well fitted activation curve with a large enough effect in the signal ratio; the % refers to the signal ratio; also: % of control where 0% means no effect)
Procedure, shortened: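 Stably integrated ARE-beta-lactamase reporter HepG2 cells; 16 h compound incubation, 37 C; LiveBLAzer FRET substrate 2 h at room temperature; fluorescence intensity.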

[8] = qHTS assay for small molecule activators of the p53 signaling pathway (AID 651743; active = well fitted activation curve with a large enough effect in the signal ratio, not every such curve was filed as active; the % refers to the signal ratio; also: series mostly up to about 92 µM; % of control where 0% means no effect); conditions: HCT-116 p53RE-bla, beta-lactamase FRET ratio, 16 h; activation: stronger effect = higher value
Procedure, shortened: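 Following 16 hours of compound exposure at 37 C, HCT-116 cells bearing the p53RE-bla reporter were loaded with LiveBLAzer B/G FRET substrate for 2 hours at room temperature and fluorescence intensity was recorded.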

[9] = qHTS assay for small molecule activators of the nuclear factor-kappa B (NF-kB) signaling pathway (AID 651749; active = well fitted activation curve with a large enough effect in the signal ratio; the % refers to the signal ratio; also: series mostly up to about 77 µM; % of control where 0% means no effect); conditions: NF-kB-bla ME-180 cells, beta-lactamase FRET ratio, 16 h; activation: stronger effect = higher value
Procedure, shortened: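 In this qHTS format, compounds acting as activators increase NF-kB-driven beta-lactamase in ME-180 cells, measured as disrupted FRET after 16 hr exposure at 37C and 5% CO2.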

[10] = qHTS assay for small molecule disruptors of the mitochondrial membrane potential - 5 hr assay (AID 651755; calls by dose curve; also: % is scaled to controls: 0 for no effect and ±100 for the full control effect; nearly all actives have a fitted effect of over 40% in size)
Procedure, shortened: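 Read-out: ratiometric Mito-MPS fluorescence, green monomer (ex 490/em 535) vs red mitochondrial aggregate (ex 540/em 590). HepG2 cells treated 5 hr at 37C before 30 min dye loading.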

[11] = molecular target: Tumor necrosis factor (Homo sapiens) (UniProt P01375); assay: qHTS assay to identify small molecules that stimulate Tumor Necrosis Factor-alpha (TNF-alpha) secretion (AID 651757; active = well fitted curve in the direction sought with a large enough effect in the signal ratio; the % refers to the signal ratio; also: 0% is about no effect)
Chain of Tumor necrosis factor (Homo sapiens) (P01375 whole entry, looked up): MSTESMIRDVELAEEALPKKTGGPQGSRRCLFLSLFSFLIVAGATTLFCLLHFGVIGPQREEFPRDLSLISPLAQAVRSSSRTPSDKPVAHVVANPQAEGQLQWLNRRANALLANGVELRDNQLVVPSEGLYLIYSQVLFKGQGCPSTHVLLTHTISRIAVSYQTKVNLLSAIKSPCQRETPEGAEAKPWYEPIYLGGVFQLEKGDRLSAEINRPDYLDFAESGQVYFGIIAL
Procedure, shortened: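 Human monocytic THP-1 cells are plated, treated with compound and held at 37 C for 17 hrs. Labeled anti-TNF-alpha antibody mixture is then added; after 3 hr at room temperature, TR-FRET signal reports secreted TNF-alpha.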

[12] = qHTS assay to identify small molecules that stimulate interleukin-8 (IL-8) secretion (AID 651758; active = well fitted activation curve with a large enough effect in the signal ratio; the % refers to the signal ratio; also: 0% is about no effect)
Procedure, shortened: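 Compounds are added to THP-1 cells (2000 per well) and left 16 hrs at 37 C. A labeled anti-IL-8 antibody pair is then added, and IL-8 secretion is measured by time-resolved FRET after 1-3 hrs at room temperature.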

[13] = qHTS assay for environmental chemicals that activate the Aryl hydrocarbon Receptor (AhR) signaling pathway (AID 651777); conditions: 1A2-DRE human hepatoma cells, luciferase, 24 h; activation: stronger effect = higher value; also: % of control where 0% means no effect; nearly all actives have a fitted effect of over 15% in size
Procedure, shortened: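 1A2-DRE human hepatoma reporter line; 1,200 cells/well; cmpd or DMSO 24 h, 37 C/5% CO2; One-Glo 30 min RT; luciferase lum.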

[14] = molecular target: Peroxisome proliferator-activated receptor alpha (Homo sapiens) (UniProt Q07869); assay: qHTS assay for small molecule agonists of the peroxisome proliferator-activated receptor alpha (PPARalpha) signaling pathway (AID 651778); conditions: PathHunter PPARalpha complementation, chemiluminescence, 6 h; stronger effect = higher value; also: % of control where 0% means no effect
Chain of Peroxisome proliferator-activated receptor alpha (Homo sapiens) (Q07869 whole entry, looked up, the tested form may be a part): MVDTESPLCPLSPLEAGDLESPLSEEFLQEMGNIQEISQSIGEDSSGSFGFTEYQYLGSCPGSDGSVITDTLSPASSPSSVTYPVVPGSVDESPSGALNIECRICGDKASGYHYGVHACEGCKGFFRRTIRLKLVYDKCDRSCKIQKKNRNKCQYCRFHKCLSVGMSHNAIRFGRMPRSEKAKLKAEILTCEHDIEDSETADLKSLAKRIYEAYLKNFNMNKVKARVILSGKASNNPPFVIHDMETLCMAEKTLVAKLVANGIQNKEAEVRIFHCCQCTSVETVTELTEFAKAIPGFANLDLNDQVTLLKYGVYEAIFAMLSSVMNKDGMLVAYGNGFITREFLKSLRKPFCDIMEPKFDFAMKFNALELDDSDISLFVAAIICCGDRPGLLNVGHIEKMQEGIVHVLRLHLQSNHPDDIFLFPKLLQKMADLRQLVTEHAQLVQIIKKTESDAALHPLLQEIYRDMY
Procedure, shortened: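 Enzyme-fragment complementation assay in which ligand-bound PPARalpha translocates and forms an active enzyme that generates chemiluminescence. Cells were plated overnight, exposed to compound for 6 hr at 37 C, and then given detection reagent for 60 min at room temperature.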

[15] = qHTS assay for small molecule agonists of the antioxidant response element (ARE) signaling pathway measured by Nrf2-dependant transcriptional activity (AID 720636; active = well fitted curve in the direction sought with a large enough effect in the repeat runs; an effect the other way counts as inactive or inconclusive;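 also: HepG2 cells with an ARE-driven luciferase reporter; % of control where 0% means no effect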)
Procedure, shortened: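 Cells: ARE-luc HepG2 with Nrf2-responsive luciferase. Medium contained 1% dialyzed FBS. Compound exposure lasted 16 hr at 37 C and 5% CO2, followed by ONE-Glo luciferase detection.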

[16] = qHTS assay for small molecule antagonists of the retinoid-related orphan receptor gamma (ROR-gamma) signaling pathway - cell viability counter screen (AID 720652; active = well fitted curve in the direction sought with a large enough effect in the repeat runs; an effect the other way counts as inactive or inconclusive;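 also: CHO reporter cells with doxycycline-induced ROR-gamma expression; series mostly up to about 92 µM; compound exposure lasted 16 hr before ATP read; % is scaled to controls: 0 for no effect and ±100 for the full control effect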)
Procedure, shortened: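 Steps: seed CHO cells bearing TET-inducible ROR and ROR response element-luciferase; rest 5 hr at 37 C; add compound, then doxycycline; incubate 16 hr; add CellTiter-Glo and read luminescence as ATP-based viability.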

[17] = qHTS assay for small molecule agonists of the antioxidant response element (ARE) signaling pathway measured by Nrf2-dependant transcriptional activity - cell viability counter screen (AID 720653; active = well fitted curve in the direction sought with a large enough effect in the repeat runs; an effect the other way counts as inactive or inconclusive; also: % is scaled to controls: 0 for no effect and ±100 for the full control effect); conditions: ARE-bla HepG2 viability, CellTiter-Glo ATP luminescence, 16 h; stronger effect = lower value
Procedure, shortened: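 ARE-bla HepG2 cells treated with compounds for 16 h at 37C; this counter screen measures viability as intracellular ATP by CellTiter-Glo luminescence after 30 min at room temperature.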

[18] = qHTS assay for cell viability of HEK293 cells (AID 743288); conditions: ATP luminescence (CellTiter-Glo), 18 h; max response: stronger effect = lower value; also: % is scaled to controls: 0 for no effect and ±100 for the full control effect; nearly all actives have a fitted effect of over 50% in size
Procedure, shortened: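 Steps: plate 2,000 parental HEK293 cells per well; incubate ≥5 h, 37 C; add compounds in DMSO; incubate 18 h, 37 C; add CellTiter-Glo; wait 30 min at room temperature; read luminescence.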

[19] = qHTS assay for cell viability of the p53RE-bla HCT-116 cell line (AID 743292); also: % is scaled to controls: 0 for no effect and ±100 for the full control effect; nearly all actives have a fitted effect of over 55% in size
Procedure, shortened: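 HCT-116 p53RE-bla cells seeded 4,000/well; 5 h at 37 C; compound (DMSO) added; 16 h at 37 C; CellTiter-Glo added, 30 min RT; luminescence read.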

[20] = molecular target: Rap guanine nucleotide exchange factor 3 (Homo sapiens) (UniProt O95398); assay: Confirmatory qHTS for antagonist of cAMP-regulated guanine nucleotide exchange factor 3 (EPAC1) (AID 1645880);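 also: plate controls were DMSO only for no effect and full effect of the ATA control for full effect; nearly all actives have a fitted effect of over 55% in size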
Chain of Rap guanine nucleotide exchange factor 3 (Homo sapiens) (O95398 whole entry, looked up): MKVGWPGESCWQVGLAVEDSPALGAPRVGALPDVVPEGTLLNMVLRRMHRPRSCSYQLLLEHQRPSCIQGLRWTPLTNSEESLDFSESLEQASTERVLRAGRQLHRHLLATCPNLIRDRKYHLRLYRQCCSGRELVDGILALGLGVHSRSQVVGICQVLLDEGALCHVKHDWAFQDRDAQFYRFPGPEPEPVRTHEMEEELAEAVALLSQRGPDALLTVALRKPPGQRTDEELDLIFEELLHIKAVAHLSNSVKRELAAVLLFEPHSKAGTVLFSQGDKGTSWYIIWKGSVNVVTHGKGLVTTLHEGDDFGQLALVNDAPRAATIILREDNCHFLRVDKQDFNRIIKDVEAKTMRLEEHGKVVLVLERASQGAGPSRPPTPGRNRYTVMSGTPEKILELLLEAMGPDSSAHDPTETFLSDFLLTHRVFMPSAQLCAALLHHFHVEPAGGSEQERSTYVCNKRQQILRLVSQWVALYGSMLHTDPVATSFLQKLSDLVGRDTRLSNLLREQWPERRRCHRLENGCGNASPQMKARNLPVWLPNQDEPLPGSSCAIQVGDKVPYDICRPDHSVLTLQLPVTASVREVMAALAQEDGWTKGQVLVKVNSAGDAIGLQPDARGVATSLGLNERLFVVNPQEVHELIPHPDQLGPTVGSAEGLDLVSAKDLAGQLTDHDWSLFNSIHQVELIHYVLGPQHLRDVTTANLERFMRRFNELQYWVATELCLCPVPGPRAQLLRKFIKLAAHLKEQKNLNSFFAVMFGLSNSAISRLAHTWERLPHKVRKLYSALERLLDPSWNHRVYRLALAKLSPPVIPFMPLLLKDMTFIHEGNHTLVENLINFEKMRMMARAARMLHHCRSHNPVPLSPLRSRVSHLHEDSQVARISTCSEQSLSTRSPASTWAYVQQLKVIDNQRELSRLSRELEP
Procedure, shortened: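 Released BODIPY-GDP fluoresces less than Rap1-bound BODIPY-GDP; the signal is followed at 480/540 nm at 5-min intervals over 30 min, after 5 min at room temperature. Reactions contain 100 nM EPAC1, 250 nM RAP1B-BODIPY-GDP and 50 uM GDP; results are normalized to ATA and DMSO.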

[21] = molecular target: Rap guanine nucleotide exchange factor 3 (Homo sapiens) (UniProt O95398); assay: Confirmatory qHTS for agonist of cAMP-regulated guanine nucleotide exchange factor 3 (EPAC1) (AID 1645881);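 also: EPAC1 catalysed release of BODIPY-GDP from Rap1B seen as fluorescence loss; 100% = effect of cAMP agonist control; nearly all actives have a fitted effect of over 75% in size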
[22] = molecular target: Rap guanine nucleotide exchange factor 4 (Homo sapiens) (UniProt Q8WZA2); assay: Confirmatory qHTS for agonist of cAMP-regulated guanine nucleotide exchange factor 4 (EPAC2) (AID 1645884);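 also: nucleotide exchange releases bodipy-GDP from Rap1 and this lowers its fluorescence; % is scaled to controls: 0 for no effect and ±100 for the full control effect; nearly all actives have a fitted effect of over 65% in size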
Chain of Rap guanine nucleotide exchange factor 4 (Homo sapiens) (Q8WZA2 whole entry, looked up): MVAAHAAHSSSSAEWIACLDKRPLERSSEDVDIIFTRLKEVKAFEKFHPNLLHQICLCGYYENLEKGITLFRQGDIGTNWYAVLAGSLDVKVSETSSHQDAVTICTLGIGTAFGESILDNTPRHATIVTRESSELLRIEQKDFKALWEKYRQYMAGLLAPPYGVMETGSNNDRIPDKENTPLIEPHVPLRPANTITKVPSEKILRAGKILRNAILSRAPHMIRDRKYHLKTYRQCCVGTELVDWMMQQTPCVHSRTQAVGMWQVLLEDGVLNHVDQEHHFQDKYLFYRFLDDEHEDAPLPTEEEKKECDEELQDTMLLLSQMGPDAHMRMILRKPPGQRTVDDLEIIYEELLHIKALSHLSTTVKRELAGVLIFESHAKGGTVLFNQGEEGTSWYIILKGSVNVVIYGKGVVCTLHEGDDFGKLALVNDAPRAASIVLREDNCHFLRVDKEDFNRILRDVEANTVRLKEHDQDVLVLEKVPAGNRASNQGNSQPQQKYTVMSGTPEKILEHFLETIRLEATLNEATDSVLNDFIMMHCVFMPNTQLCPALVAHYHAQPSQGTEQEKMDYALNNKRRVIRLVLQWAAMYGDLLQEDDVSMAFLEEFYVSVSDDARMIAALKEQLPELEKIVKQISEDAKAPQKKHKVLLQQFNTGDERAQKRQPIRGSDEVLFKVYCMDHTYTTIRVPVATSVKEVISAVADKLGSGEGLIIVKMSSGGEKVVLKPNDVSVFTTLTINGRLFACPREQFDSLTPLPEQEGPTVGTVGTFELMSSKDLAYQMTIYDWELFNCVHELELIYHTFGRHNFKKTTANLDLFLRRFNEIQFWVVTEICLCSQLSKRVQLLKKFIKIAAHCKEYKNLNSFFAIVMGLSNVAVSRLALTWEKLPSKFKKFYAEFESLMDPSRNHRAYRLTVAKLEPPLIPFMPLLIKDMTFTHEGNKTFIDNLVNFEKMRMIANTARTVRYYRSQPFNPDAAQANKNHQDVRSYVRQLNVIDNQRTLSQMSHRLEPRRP

[23] = molecular target: Nuclear receptor subfamily 1 group I member 2 (Rattus norvegicus) (UniProt Q9R1A7); assay: qHTS assay for small molecule activators of the rat pregnane X receptor (rPXR) signaling pathway (AID 651751; call rule not given here; also: 0% is about no effect); conditions: rPXR reporter cells, luciferase (One-Glo), 24 h
Chain of Nuclear receptor subfamily 1 group I member 2 (Rattus norvegicus) (Q9R1A7 whole entry, looked up): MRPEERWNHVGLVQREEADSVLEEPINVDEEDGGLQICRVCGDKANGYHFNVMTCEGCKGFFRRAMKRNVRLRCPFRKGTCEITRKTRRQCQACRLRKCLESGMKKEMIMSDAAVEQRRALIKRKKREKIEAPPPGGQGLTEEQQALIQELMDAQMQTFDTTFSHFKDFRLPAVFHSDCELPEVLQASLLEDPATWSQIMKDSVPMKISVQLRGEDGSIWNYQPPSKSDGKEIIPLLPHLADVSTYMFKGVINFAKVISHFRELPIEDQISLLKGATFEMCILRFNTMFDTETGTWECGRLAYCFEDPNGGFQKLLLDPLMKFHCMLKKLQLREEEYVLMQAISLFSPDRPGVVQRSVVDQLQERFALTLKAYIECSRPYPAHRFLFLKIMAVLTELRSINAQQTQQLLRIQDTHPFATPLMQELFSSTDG

[24] = qHTS assay for small molecule activators of the human pregnane X receptor (PXR) signaling pathway (AID 720659; call rule not given here; also: 0% is about no effect)

CCCCOC(=O)c1ccccc1C(=O)OCCCC
-3.09%: max response [4]
inactive: Potency [2] | outcome [3] | max response [5] -10.9% | activity change % (negative = inhibition) [6] 17.1% and -3.92% | Potency [7] | activation [8] -2.51% and -0.006% | activation [9] -1.75% and -1.98% | Potency [10] | outcome [11] | Potency [12] | activation [13] -0.984% and 1.91% | max response [14] -1.47% and -0.868% | outcome [15] | Potency [16] | max response [17] -12.7% and 12.7% | max response [18] -1.27% and -9.6% | Potency [19] | Potency [20] | Potency [21] | Potency [22] | max response [23] 4.96% and 5.3% | outcome [24]
-8.82% and -0.286%: max response [1]
